“And” between values parts separate entries of the source, which are not always exact repeats. Equal entries are not always repeated. Records with an inconclusive call do not appear. The source made the active and inactive calls. Unless noted, calls come from the whole dose curve; as a rule, active = well fitted curve in the direction sought with a large enough effect; inconclusive = small, poorly fitted or top-dose-only effect, or another doubt; inactive = no such curve, though single readings can be large; an effect the other way counts as inactive or inconclusive.
How the values were obtained:
[1] = Cell Viability - SK-N-SH (AID 435; calls by dose curve;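 note: potency is the fitted concentration of half-maximal effect; compound exposure lasted 40 h at 37 °C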); settings: SK-N-SH neuroblastoma cell viability qHTS
Procedure, shortened: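 SK-N-SH human neuroblastoma cells (1500/well) were exposed to compounds in complete medium for 40 h at 37 °C, and intracellular ATP was then measured by CellTiter-Glo luminescence. AC50 was taken from Hill fits, normalized to DMSO and 100 uM tamoxifen.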

[2] = Cellular Toxicity (caspase-3) H-4-II-E (AID 663); settings: H-4-II-E rat hepatoma; Potency: caspase-3 activation; series mostly up to 92.2 µM;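 note: cells exposed to compound for 16 hr before readout; 0% = DMSO basal and 100% = 100 µM tamoxifen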
Procedure, shortened: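 Caspase 3/7 activation measured in H-4-II-E cells in complete culture medium after 16 hr treatment at 37 °C, using luciferase-coupled substrate readout; AC50 values come from Hill-equation fits of normalized concentration-response data.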

[3] = MultiTox-Fluor Cytotoxicity Assay - LYMP1-002 - Dead Cells (AID 960); settings: LYMP1-002 lymphoblastoid cells, dead-cell protease fluorescence; series mostly up to 46.1 µM;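 note: 0% = DMSO and 100% = tetraoctylammonium bromide; nearly all actives have a fitted effect of over 60% in size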
Procedure, shortened: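 Dead-cell fluorescence (Ex/Em 485/520) after 16 h compound exposure at 37 C of LYMP1-002 lymphoblastoid cells in complete medium; AC50 by Hill equation, with data scaled between DMSO and 15 uM tetraoctylammonium bromide.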

[4] = Cell Viability - LYMP2-004 (AID 966); settings: LYMP2-004 lymphoblastoid cell viability, qHTS; series mostly up to 92.2 µM;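 note: plate controls were DMSO only for no effect and tetraoctylammonium bromide control for full effect; nearly all actives have a fitted effect of over 65% in size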
Procedure, shortened: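 AC50 values come from Hill modelling of concentration-dependent loss of intracellular ATP, measured by CellTiter-Glo luminescence. Human LYMP2-004 lymphoblastoid cells (2500/well) were exposed to compound for 24 h at 37 C.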

[5] = Cell Viability - LYMP2-005 (AID 967); settings: LYMP2-005 lymphoblastoid cell viability; series mostly up to 92.2 µM;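 note: plate controls were DMSO only for no effect and 92 µM tetraoctylammonium bromide control for full effect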
Procedure, shortened: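 CellTiter-Glo luminescence (cellular ATP) read-out; LYMP2-005 lymphoblastoid cells, 2500/well, 5 h pre-incubation, then 24 h compound exposure at 37 C in complete medium. Tetraoctylammonium bromide positive control; AC50 by standard Hill fit.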

[6] = Cell Viability - LYMP2-013 (AID 970); settings: LYMP2-013 lymphoblastoid cells viability; series mostly up to 92.2 µM;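 note: 0% = DMSO only and full inhibition = tetraoctylammonium bromide control; nearly all actives have a fitted effect of over 55% in size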
Procedure, shortened: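 qHTS cytotoxicity: ATP-dependent luminescence (CellTiter-Glo, 30 min room temperature) read after 24 h compound exposure at 37 C of 2500 LYMP2-013 lymphoblastoid cells per well. Concentration-response fitted with Hill equation to give AC50.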

[7] = Cell Viability - LYMP2-025 (AID 976); settings: LYMP2-025 lymphoblastoid cell viability; series mostly up to 92.2 µM;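 note: plate controls were DMSO only for no effect and tetraoctylammonium bromide control for full effect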
Procedure, shortened: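 Cytotoxicity read as loss of intracellular ATP (luciferase luminescence) after 24 h compound treatment at 37 C. Uses LYMP2-025 lymphoblastoid cells in 1536-well format; Hill-equation modelling gives AC50; tetraoctylammonium bromide as positive control.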

[8] = Cell Viability - LYMP2-007 (AID 979); settings: LYMP2-007 lymphoblastoid cell viability; series mostly up to 92.2 µM;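 note: cells exposed to compound for 24 h before reading; 0% = DMSO only and the negative end = 92 µM tetraoctylammonium bromide; nearly all actives have a fitted effect of over 60% in size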
Procedure, shortened: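 AC50 values come from Hill-equation fits of luminescent intracellular ATP (CellTiter-Glo, 30 min, room temperature) following 24 h compound exposure at 37 C. Cells: LYMP2-007 lymphoblastoid line, 2500 per well, in complete culture medium.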

[9] = Cell Viability - LYMP2-014 (AID 983); settings: LYMP2-014 lymphoblastoid cells, viability qHTS; series mostly up to 92.2 µM;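 note: plate controls were DMSO only for no effect and 92 µM tetraoctylammonium bromide for full effect; nearly all actives have a fitted effect of over 50% in size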
Procedure, shortened: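 Intracellular ATP loss, read by luciferase luminescence, measures acute cytotoxicity after 24 h compound exposure of lymphoblastoid LYMP2-014 cells (2500/well, 37 C). Concentration-response data fitted to the Hill equation for AC50.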

[10] = Cell Viability - LYMP2-018 (AID 985); settings: LYMP2-018 lymphoblastoid cells, viability (qHTS); series mostly up to 92.2 µM;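 note: plate controls were DMSO only for no effect and tetraoctylammonium bromide at 92 µM for full effect; nearly all actives have a fitted effect of over 50% in size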
Procedure, shortened: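 Viability read as CellTiter-Glo luminescence (cellular ATP) after 24 hr compound exposure at 37 C of 2500 LYMP2-018 lymphoblastoid cells/well, pre-plated 5 hr. Hill-equation modelling gave AC50.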

[11] = Cell Viability - LYMP2-022 (AID 987); settings: LYMP2-022 lymphoblastoid cell viability; series mostly up to 92.2 µM;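 note: 0% = DMSO alone and full effect = tetraoctylammonium bromide at 92 µM; nearly all actives have a fitted effect of over 55% in size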
Procedure, shortened: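 Cytotoxicity read as decreased cellular ATP (CellTiter-Glo luminescence, 30 min room temperature) after 24 hours compound exposure of 2500 lymphoblastoid LYMP2-022 cells/well at 37 C. Concentration-response data fitted with standard Hill equation for AC50.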

[12] = Cell Viability - LYMP2-024 (AID 988); settings: LYMP2-024 lymphoblastoid cell viability; series mostly up to 92.2 µM;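 note: plate controls were DMSO only for no effect and 92 µM tetraoctylammonium bromide for full effect; nearly all actives have a fitted effect of over 60% in size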
Procedure, shortened: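 Cytotoxicity was taken as a decrease in ATP (CellTiter-Glo luminescence) after 24 hr compound exposure at 37 C of LYMP2-024 lymphoblastoid cells, 2500 cells/well. Concentration-response data were fitted to the Hill equation to give AC50.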

[13] = qHTS assay for small molecule agonists of retinoid X receptor alpha signaling (AID 588544); settings: HEK293T RXRa-UAS-bla, beta-lactamase reporter, 18 h; 530 nm emission
[14] = target: Thyroid hormone receptor beta (Homo sapiens) (UniProt P10828); test: qHTS assay for small molecule agonists of thyroid hormone receptor beta signaling (AID 588545; calls by dose curve); settings: TR-UAS-bla GripTite HEK 293, beta-lactamase ratio, agonist mode, 18 h; series mostly up to 76.7 µM
Thyroid hormone receptor beta (Homo sapiens), sequence (P10828 whole entry, looked up): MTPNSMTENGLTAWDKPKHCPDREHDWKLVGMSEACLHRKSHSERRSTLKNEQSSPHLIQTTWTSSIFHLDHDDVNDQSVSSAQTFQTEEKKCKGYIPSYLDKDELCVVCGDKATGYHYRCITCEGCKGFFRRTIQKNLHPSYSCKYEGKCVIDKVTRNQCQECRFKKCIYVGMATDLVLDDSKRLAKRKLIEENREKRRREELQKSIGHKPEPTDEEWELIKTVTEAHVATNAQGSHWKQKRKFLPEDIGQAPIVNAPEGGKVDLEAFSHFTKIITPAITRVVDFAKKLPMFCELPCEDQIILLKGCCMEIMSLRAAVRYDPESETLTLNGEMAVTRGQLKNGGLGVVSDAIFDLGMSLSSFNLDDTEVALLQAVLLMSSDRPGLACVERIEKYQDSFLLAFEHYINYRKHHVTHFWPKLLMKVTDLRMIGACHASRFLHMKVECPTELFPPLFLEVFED
Procedure, shortened: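 Agonist activity was read as beta-lactamase CCF4 fluorescence (405 ex, 460/530 em), scaled between DMSO (0%) and 10 nM T3 (100%), then Hill-fitted for EC50 and efficacy. HEK 293 TR-UAS-bla cells in 2% charcoal/dextran FBS medium were exposed 18 h at 37 C.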

[15] = qHTS assay for small molecule antagonists of retinoid X receptor alpha signaling (AID 588546); settings: HEK293T RXRa-UAS-bla, beta-lactamase ratio, antagonist mode; measured here: W530 green channel, cytotoxicity proxy;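 note: cells stimulated with 9-cis-retinoic acid as agonist; % is set by controls: 0 for no effect and ±100 for the full control effect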
Procedure, shortened: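 Beta-lactamase reporter inhibition, read as CCF4 fluorescence ratio (ex 405, em 460/530 nm) after 2 h at RT. HEK293T UAS-bla cells, 2500/well, were stimulated with 9-cis-RA at 500 or 100 nM final alongside test compound for 18 h at 37 C.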

[16] = target: Thyroid hormone receptor beta (Homo sapiens) (UniProt P10828); test: qHTS assay for small molecule antagonists of thyroid hormone receptor beta signaling (AID 588547; active = well fitted inhibition curve with a large enough effect in the signal ratio, with a control signal flat, not every such curve was filed as active; the % refers to the signal ratio;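 note: cells stimulated with 0.4 nM T3 agonist during compound exposure; % is set by controls: 0 for no effect and ±100 for the full control effect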); settings: TR-UAS-bla HEK293, beta-lactamase ratio, antagonist mode, 18 h
Procedure, shortened: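 TR-UAS-bla GripTite HEK293 cells in 2% charcoal/dextran FBS medium were preincubated 4 h at 37 C, given compound (0.59 nM to 92 uM) plus 0.4 nM T3 (final) for 18 h, then CCF4 for 2 h at RT; Hill fit gave IC50.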

[17] = target: Tumor necrosis factor (Homo sapiens) (UniProt P01375); test: qHTS assay to identify small molecules that stimulate Tumor Necrosis Factor-alpha (TNF-alpha) secretion (AID 651757; active = well fitted curve in the direction sought with a large enough effect in the signal ratio; the % refers to the signal ratio; note: 0% is about no effect); settings: Human cells, HTRF 665/615 ratio; series mostly up to 92.2 µM
Tumor necrosis factor (Homo sapiens), sequence (P01375 whole entry, looked up): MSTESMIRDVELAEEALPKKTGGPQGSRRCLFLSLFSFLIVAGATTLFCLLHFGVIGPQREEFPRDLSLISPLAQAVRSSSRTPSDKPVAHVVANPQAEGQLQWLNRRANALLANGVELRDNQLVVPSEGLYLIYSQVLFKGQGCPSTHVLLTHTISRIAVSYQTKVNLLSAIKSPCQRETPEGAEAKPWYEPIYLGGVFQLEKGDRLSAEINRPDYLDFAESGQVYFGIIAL
Procedure, shortened: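 Secreted TNF-alpha quantified by TR-FRET sandwich of two labeled anti-TNF-alpha antibodies, incubated 3 hr at room temperature. Preceded by 17 hr, 37 C compound treatment of THP-1 cells at 3000 cells/well.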

[18] = qHTS assay for cell viability of HEK293 cells (AID 743288); settings: ATP luminescence (CellTiter-Glo), 18 h, stronger effect = lower value; note: % is set by controls: 0 for no effect and ±100 for the full control effect; nearly all actives have a fitted effect of over 50% in size
Procedure, shortened: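 After 18 h compound exposure at 37 C, parental HEK293 cells (2,000/well) are lysed with CellTiter-Glo and luminescence is read following 30 min at room temperature.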

[19] = Cellular Toxicity (caspase-3) HUV-EC-C (AID 656); settings: HUV-EC-C cells, caspase-3 activation (apoptosis), vehicle = 0, 100 µM tamoxifen = 100%; series mostly up to 92.2 µM;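 note: 0% = DMSO basal and 100% = 100 µM tamoxifen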
Procedure, shortened: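 HUV-EC-C endothelial cells, 1000/well, were pre-incubated 5 hr at 37°C, then exposed to compounds for 16 hr at 37°C. Caspase-Glo 3/7 luminescence was read after 20 min at room temperature. AC50 came from Hill fits, normalized to DMSO and 100 uM tamoxifen.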

[20] = target: Nuclear receptor subfamily 1 group I member 2 (Rattus norvegicus) (UniProt Q9R1A7); test: qHTS assay for small molecule activators of the rat pregnane X receptor (rPXR) signaling pathway (AID 651751; call rule not given here; note: 0% is about no effect); settings: rPXR reporter cells, luciferase (One-Glo), 24 h
Nuclear receptor subfamily 1 group I member 2 (Rattus norvegicus), sequence (Q9R1A7 whole entry, looked up): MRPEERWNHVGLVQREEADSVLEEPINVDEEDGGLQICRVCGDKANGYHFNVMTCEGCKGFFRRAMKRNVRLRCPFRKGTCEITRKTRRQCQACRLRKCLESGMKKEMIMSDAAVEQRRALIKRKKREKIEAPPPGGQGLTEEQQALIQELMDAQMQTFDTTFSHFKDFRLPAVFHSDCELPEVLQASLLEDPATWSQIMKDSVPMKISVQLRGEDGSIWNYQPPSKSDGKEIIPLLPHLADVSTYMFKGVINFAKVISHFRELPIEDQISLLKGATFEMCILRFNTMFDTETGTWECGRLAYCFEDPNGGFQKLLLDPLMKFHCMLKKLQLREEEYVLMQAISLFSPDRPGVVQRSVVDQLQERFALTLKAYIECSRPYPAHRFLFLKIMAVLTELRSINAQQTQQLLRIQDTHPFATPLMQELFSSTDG

Cc1coc2c1CCC(C)C2 (centres undefined)
-8.18%: max response [15]
inactive: Potency [1] > 92 µM | Potency [2] | Potency [3] | Potency [4] | Potency [5] | Potency [6] | Potency [7] | Potency [8] | Potency [9] | Potency [10] | Potency [11] | Potency [12] | Potency [14] | activity change % (negative = inhibition) [16] 22.1% | outcome [17] | max response [18] 2.25%
-8.64%: max response [13]

Cc1cccc(C)c1N
-2.21%: max response [13]
inactive: Potency [1] > 92 µM | outcome [19] | Potency [2] | Potency [3] | Potency [4] | Potency [5] | Potency [6] | Potency [7] | Potency [8] | Potency [9] | Potency [10] | Potency [11] | Potency [12] | Potency [14] | activity change % (negative = inhibition) [16] -2.91% | outcome [17] | max response [20] 0.51%
-4.18%: max response [15]

C=C(Cl)CCl
-8.31%: max response [13]
inactive: Potency [1] > 92 µM | outcome [19] | Potency [2] | Potency [3] | Potency [4] | Potency [5] | Potency [6] | Potency [7] | Potency [8] | Potency [9] | Potency [10] | Potency [11] | Potency [12] | Potency [14] | activity change % (negative = inhibition) [16] 0.727% | outcome [17] | max response [18] -2.76% | max response [20] 1.93%
4.21%: max response [15]

CC(C)OC(=O)Cc1ccccc1
-2.88%: max response [15]
1.88%: max response [13]
inactive: Potency [1] > 92 µM | outcome [19] | Potency [2] | Potency [3] | Potency [4] | Potency [5] | Potency [6] | Potency [7] | Potency [8] | Potency [9] | Potency [10] | Potency [11] | Potency [12] | Potency [14] | activity change % (negative = inhibition) [16] -4.91% | outcome [17] | max response [18] -4.3% | max response [20] 1.04%

CC(Cl)(Cl)Cl
inactive: Potency [1] > 92 µM | Potency [2] | Potency [4] | Potency [5] | Potency [6] | Potency [7] | Potency [8] | Potency [9] | Potency [10] | Potency [11] | Potency [12] | Potency [14] | activity change % (negative = inhibition) [16] 0.316% and -7.15% | outcome [17] | max response [18] 6.17% and -1.09% | max response [20] -1.71% and -2.72%
0.916% and -3.55%: max response [15]
-3.95% and -14.6%: max response [13]

CC(C)Br
inactive: Potency [1] > 92 µM | outcome [19] | Potency [2] | Potency [3] | Potency [4] | Potency [5] | Potency [6] | Potency [7] | Potency [8] | Potency [9] | Potency [10] | Potency [11] | Potency [12] | Potency [14] | outcome [17] | max response [18] -0.407% | max response [20] -2.97%
4.33%: max response [15]
-8.42%: max response [13]
